Assay outcomes from PubChem BioAssay.
GALK inhibitor: blocks human galactokinase activity. P51570. Purified GALK, Kinase-Glo residual ATP luminescence. Potency, µM (series often up to 57.5 µM), for inactives: top-dose activity change, negative = inhibition, most hits filed as inhibitors. 270,000 tested, 0.007% active. AID 1868; further: potency means the concentration at half of the fitted maximal effect
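ATP-depletion format; final 35 uM ATP, 100 uM D-galactose, 5 nM enzyme; pH 8.0 HEPES/Mg2+ buffer; 60 min RT; luminescence read 10 min after detection reagent.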
USP1-UAF1 inh: inhibitors of human USP1/UAF1 deubiquitinase. O94782. recombinant USP1/UAF1, Ub-Rhodamine cleavage fluorescence. Potency, µM (doses to about 57.1 µM), for the others: at the top dose activity change, negative = inhibition, most hits filed as inhibitors. 390,000 tested, 0.23% active; further: potency means the concentration at half of the fitted maximal effect; nearly all actives have a fitted effect of over 60% in size
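In this screen, compounds sit with the deubiquitinase complex (1nM) for 15 min at room temperature before Ub-Rho is added at 150nM final. Fluorescence rise is then followed for 6 reads every 60 seconds.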
PLK1 PBD inh: inhibitors of human PLK1 polo-box domain binding. P53350. Plk1 PBD binding of FITC phosphopeptide, fluorescence polarization. 360,000 tested, 2.8% active. Potency, µM, without a hit: max response, negative = inhibition, hits mostly inhibitors; further: potency means the concentration at half of the fitted maximal effect; series mostly up to about 57 µM; nearly all actives have a fitted effect of over 65% in size
USP2a block: blocks human ubiquitin-specific protease USP2a; O75604; USP2 core, Ub-CHOP2 coupled fluorogenic reporter, 485/531; Potency, µM (highest dose often 38.3 µM), inactives show at the top dose activity change, negative = inhibition, actives largely listed as inhibitors; 330,000 tested, 0.01% active;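 further: potency means the concentration at half of the fitted maximal effect; plate controls were DMSO wells for no effect and full inhibition by NEM control for full effect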
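USP2 core (10nM final) preincubated 30min RT with compound in 20mM Tris-HCl pH 8.0, 2mM CaCl2, 2mM beta-mercaptoethanol, 0.05% CHAPS; 25nM Ub-CHOP2 plus 25nM reporter substrate added, fluorescence (Ex485/Em531) read after 60min.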
Coupling enz: counter-screen for Giardia aldolase inhibitors: coupling enzyme system; coupling enzyme system counterscreen, AmpLite Red fluorescence; activity change, negative = inhibition, % at 58.2 µM, hits read low; 290,000 tested, 0.67% active; AID 2472; in the data active means activity change below about -30%
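Counterscreen lacking aldolase: glyceraldehyde-3-phosphate coupling-enzyme reagent preincubated 10 min at RT with compound (at 57.5 uM final), then substrate/coupling system with AmpLite Red added; fluorescence read at 525/598 nm after 20 min RT.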
VDR inh: vitamin D3 receptor (human) inhibition; P11473; VDR-SRC2-3 peptide fluorescence polarization, 2 h; Potency, µM, for the others: max response, negative = inhibition, usual class: inhibitors; 400,000 tested, 0.93% active; AID 504847; further: potency means the concentration at half of the fitted maximal effect
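VDR–SRC2-3 interaction, FP format. Cmpds 23 nl via pintool, brief spin, 2 h ambient incubation.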
* marks the source's active call; other numbers are inactive results; ? = inconclusive; · = no result given. Most compounds without a hit are left out; they make up all but 3.2% or so of the library. Unless noted, the call rests on the fitted dose curve; in most records, active means well fitted curve in the direction sought with a large enough effect; inconclusive means small, poorly fitted or top-dose-only effect, or another doubt; inactive means no such curve, though single readings can be large; an effect the other way counts as inactive or inconclusive. Unless noted, on the % scale 0 is the no-effect control and ±100 the full control effect.

SMILES	GALK inhibitor	USP1-UAF1 inh	PLK1 PBD inh	USP2a block	Coupling enz	VDR inh
Cc1ccc(OCC(=O)NCC2CCCO2)c(C)c1 (stereo unspecified)	-3%	-11%	-1%	2%	5	1%
COc1cnc(-c2ccccn2)[nH]c1=O	0%	3%	-16%	-1%	-64*	-7%
COc1ccc(-n2cc(-c3ccc(Cl)cc3)[nH]c2=S)cc1	4%	-13%	-3%	-2%	0	-14%
COc1cc(/C=C2/C(=N)N3N=C(CC(=O)N4CCOCC4)SC3=NC2=O)ccc1OC(C)c1ccccc1 (stereo unspecified)	9%	-10%	?	3%	10	-6%
CCC(=O)N1CCc2cc(Br)cc(S(=O)(=O)N(C)c3ccc(OC)cc3)c21	-1%	-32%	-1%	-2%	-3	-5%
N#C/C(=C\c1ccc(N2CCOCC2)o1)C(=O)NCCc1ccccc1	1%	?	92%	?	3	-2%
COc1ccc(CNC(=O)CCNS(=O)(=O)c2ccc(Br)s2)cc1	6%	-3%	30µM*	6%	1	-23%
Cn1c(COc2nnc(-c3ccc(Cl)cc3)c3ccccc23)nc2ccccc21	-1%	2%	-2%	5%	3	-2%
CCC(NS(=O)(=O)c1ccc(C)cc1)C(=O)N1CCN(c2ccccn2)CC1 (stereo unspecified)	3%	-5%	-6%	1%	-1	-4%
CCC(CC)NCc1ccc2c(c1)c1ccccc1n2CC	7%	-19%	21µM*	-9%	-6	?
Cc1cccc(Nc2nc(N)nc(CSC(=S)N3CCOCC3)n2)c1	0%	-17%	-6%	5%	0	12%
Nc1nc(N)c2[nH]c(=S)[nH]c2n1	·	?	24µM*	·	·	-15%
Cc1onc(-c2ccccc2)c1C(=O)NC(=S)Nc1sc2c(c1C#N)CCCC2	·	-5%	7.5µM*	4%	3	?
O=C(Nc1ccc(S(=O)(=O)N2CCOCC2)cc1)c1cc([N+](=O)[O-])ccc1Cl	0%	-18%	1%	2%	3	-12%
CCOc1ccc(C(=O)NC2CCCCCCC2)cc1	·	-15%	3%	·	·	15%
CCOCC(=O)N1CCc2ccccc21	0%	-16%	-14%	2%	1	-10%
COc1cc2[nH]c(C(=O)N3CCC(Cc4ccccc4)CC3)cc2c(OC)c1OC	·	-15%	-1%	-6%	1	20%
CC(=O)Nc1ccc(S(=O)(=O)N2CCN(C(=O)Cc3ccccc3)CC2)cc1	0%	-4%	27µM*	2%	5	?
O=C(CCOc1ccccc1)Nc1ccc(Cl)c(S(=O)(=O)N2CCOCC2)c1	·	-19%	1%	1%	·	-3%
CNC(C)C(=O)NC(C(=O)NC(C(=O)Nc1cccc2ccccc12)C(C)C)C(C)C (stereo unspecified)	·	·	-23%	·	·	·
O=C(NCc1ccc2[nH]c3c(c2c1)CCCC3)N1CCOCC1	-3%	·	·	3%	-53*	·
Cc1ccccc1S(=O)(=O)Cc1ccc(C(=O)NCc2ccco2)o1	-2%	-22%	24µM*	1%	-3	?
CN(C)/C=C(\C#N)C(=O)Nc1ccccc1	1%	-25%	1%	-2%	0	-19%
O/C(=C\c1nc2ccccc2nc1/C=C(\O)c1ccccc1)c1ccccc1	-3%	-2%	?	-1%	-48*	79µM*
O=C(NNc1ccc(Cl)cc1)c1sccc1Cl	·	5%	27µM*	1%	-1	?
O=S(=O)(NN1CCOCC1)c1ccc(Br)cc1	0%	-23%	7.5µM*	2%	-4	?
